# Results reported in PMC7862700, “An all-to-all approach to the identification of sequence-specific readers for epigenetic DNA modifications on cytosine”.
# Key:
# Assay in all cases: DAPPL (digital affinity profiling via proximity ligation, sequencing); 10 mM Tris-HCl pH 7.5, 50 mM NaCl, 1 mM DTT, 4% glycerol, room temperature, 30 min; GST-TFs on glutathione beads, 16-mer random dsDNA library, 0.1% formaldehyde crosslink after washing; high values mean tight binding
# Details in all cases: protein: recombinant; tags: N-terminal GST; dsDNA, one strand shown
# [1] = target: T1, ERF (Homo sapiens, UniProt P50548 1-548)
# T1 sequence: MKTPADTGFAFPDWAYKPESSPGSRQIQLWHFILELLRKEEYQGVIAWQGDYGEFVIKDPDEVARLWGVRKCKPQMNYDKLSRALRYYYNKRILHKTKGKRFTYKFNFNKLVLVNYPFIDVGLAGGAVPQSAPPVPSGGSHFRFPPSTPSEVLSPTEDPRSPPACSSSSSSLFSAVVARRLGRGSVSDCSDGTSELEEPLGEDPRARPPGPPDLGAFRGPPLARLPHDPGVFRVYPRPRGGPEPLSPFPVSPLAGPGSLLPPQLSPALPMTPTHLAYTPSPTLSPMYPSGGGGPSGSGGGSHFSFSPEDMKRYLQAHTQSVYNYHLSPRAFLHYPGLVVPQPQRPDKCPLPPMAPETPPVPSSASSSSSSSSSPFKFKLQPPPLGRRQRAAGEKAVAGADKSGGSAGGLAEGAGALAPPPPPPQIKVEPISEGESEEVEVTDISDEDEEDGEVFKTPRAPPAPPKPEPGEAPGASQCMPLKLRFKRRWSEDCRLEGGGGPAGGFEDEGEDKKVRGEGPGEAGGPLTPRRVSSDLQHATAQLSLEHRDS
# In short: (§1)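 GST fusions of human transcription factors were expressed in yeast and captured with glutathione beads. Once given DNA barcodes and pooled alongside a tag-only sample, they were incubated for 30 min at room temperature with 200 nmole of a random double-stranded 16-mer DNA library in Tris/NaCl/DTT/glycerol buffer, then washed, crosslinked (0.1% formaldehyde), proximity-ligated, PCR-amplified and sequenced on an Illumina NextSeq500. The binding signal of each hexamer is its read frequency for a factor divided by its frequency for the tag-only sample.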
# [2] = target: T2, ETV3L (Homo sapiens, UniProt Q6ZN32 1-361)
# T2 sequence: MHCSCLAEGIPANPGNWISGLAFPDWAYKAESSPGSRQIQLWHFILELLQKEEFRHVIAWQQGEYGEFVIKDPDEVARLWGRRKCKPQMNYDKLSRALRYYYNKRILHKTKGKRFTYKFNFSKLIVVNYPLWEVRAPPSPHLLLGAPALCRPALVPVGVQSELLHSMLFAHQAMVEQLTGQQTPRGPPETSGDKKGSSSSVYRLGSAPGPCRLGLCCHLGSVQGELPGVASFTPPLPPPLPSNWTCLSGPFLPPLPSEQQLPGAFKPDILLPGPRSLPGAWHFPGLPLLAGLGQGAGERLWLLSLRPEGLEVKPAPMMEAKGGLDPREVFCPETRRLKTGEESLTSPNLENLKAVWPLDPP
# In short: as §1
# [3] = target: T3, ETS2 (Homo sapiens, UniProt P15036 1-469)
# T3 sequence: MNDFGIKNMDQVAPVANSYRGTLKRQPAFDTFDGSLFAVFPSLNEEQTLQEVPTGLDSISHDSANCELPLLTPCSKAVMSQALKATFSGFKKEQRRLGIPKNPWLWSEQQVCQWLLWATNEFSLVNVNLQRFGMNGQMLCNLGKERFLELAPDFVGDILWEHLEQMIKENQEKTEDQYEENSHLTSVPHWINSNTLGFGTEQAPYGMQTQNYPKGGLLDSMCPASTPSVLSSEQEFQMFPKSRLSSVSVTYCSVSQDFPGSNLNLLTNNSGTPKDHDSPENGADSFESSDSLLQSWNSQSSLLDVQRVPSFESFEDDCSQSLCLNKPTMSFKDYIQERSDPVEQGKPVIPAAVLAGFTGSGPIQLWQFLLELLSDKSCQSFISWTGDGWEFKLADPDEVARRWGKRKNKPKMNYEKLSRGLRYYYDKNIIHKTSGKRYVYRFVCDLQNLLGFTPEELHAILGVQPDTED
# In short: as §1
# [4] = target: T4, SPDEF (Homo sapiens, UniProt O95238 1-335)
# T4 sequence: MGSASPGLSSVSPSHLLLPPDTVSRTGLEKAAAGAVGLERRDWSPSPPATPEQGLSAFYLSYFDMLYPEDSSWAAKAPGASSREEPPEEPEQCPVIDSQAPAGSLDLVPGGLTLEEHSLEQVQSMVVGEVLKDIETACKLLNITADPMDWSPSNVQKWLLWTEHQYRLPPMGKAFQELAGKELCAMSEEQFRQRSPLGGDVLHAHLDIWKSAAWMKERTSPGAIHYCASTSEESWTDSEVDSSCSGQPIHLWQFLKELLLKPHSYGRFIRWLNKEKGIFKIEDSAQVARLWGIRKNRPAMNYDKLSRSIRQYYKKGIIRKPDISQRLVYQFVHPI
# In short: as §1
# [5] = target: T5, ETV7 (Homo sapiens, UniProt Q9Y603 1-341)
# T5 sequence: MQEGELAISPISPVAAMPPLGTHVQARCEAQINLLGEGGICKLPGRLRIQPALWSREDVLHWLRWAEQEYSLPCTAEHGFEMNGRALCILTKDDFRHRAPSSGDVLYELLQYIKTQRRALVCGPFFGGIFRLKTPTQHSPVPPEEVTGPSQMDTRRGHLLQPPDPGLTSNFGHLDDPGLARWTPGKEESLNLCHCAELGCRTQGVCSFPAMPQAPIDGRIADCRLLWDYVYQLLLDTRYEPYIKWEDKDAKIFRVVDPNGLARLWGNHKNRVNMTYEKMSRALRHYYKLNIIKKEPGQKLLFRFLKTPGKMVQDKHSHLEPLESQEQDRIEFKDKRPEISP
# In short: as §1
# [6] = target: T6, ETV3 (Homo sapiens, UniProt P41162-2 1-143)
# T6 sequence: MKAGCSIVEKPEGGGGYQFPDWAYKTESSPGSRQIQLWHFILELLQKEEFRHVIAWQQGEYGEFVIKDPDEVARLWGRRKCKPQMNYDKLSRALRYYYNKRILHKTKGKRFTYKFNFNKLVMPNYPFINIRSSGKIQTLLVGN
# In short: as §1
# [7] = target: ETV6 (Homo sapiens, UniProt P41212 1-452)
# In short: as §1
# ETV6, sequence (P41212 whole entry): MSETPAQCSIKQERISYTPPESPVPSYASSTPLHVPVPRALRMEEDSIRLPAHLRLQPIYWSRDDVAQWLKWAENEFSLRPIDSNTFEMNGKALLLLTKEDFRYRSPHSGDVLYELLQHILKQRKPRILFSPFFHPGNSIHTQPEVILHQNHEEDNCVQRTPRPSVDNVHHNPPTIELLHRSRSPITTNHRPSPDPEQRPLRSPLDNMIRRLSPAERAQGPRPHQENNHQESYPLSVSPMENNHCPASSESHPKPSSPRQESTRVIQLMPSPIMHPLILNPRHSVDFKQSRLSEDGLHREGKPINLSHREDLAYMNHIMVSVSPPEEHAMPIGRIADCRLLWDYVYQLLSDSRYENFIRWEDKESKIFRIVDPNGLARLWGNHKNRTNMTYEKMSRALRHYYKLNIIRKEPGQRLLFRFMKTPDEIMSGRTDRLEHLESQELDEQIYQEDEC
Sequence,binding signal [1],binding signal [2],binding signal [3],binding signal [4],binding signal [5],binding signal [6],binding signal [7]
CTGAGC,"1.06 fold enrichment (6-mer frequency, TF over GST control)","1.14 fold enrichment (6-mer frequency, TF over GST control)","1.15 fold enrichment (6-mer frequency, TF over GST control)","1.16 fold enrichment (6-mer frequency, TF over GST control)","1.16 fold enrichment (6-mer frequency, TF over GST control)","1.01 fold enrichment (6-mer frequency, TF over GST control)","1.16 fold enrichment (6-mer frequency, TF over GST control)"
TTGGGC,"1.12 fold enrichment (6-mer frequency, TF over GST control)","1.22 fold enrichment (6-mer frequency, TF over GST control)","1.12 fold enrichment (6-mer frequency, TF over GST control)","1 fold enrichment (6-mer frequency, TF over GST control)","1.09 fold enrichment (6-mer frequency, TF over GST control)","1.04 fold enrichment (6-mer frequency, TF over GST control)","1.11 fold enrichment (6-mer frequency, TF over GST control)"
CACTGG,"1.17 fold enrichment (6-mer frequency, TF over GST control)","1.16 fold enrichment (6-mer frequency, TF over GST control)","1.01 fold enrichment (6-mer frequency, TF over GST control)","1.02 fold enrichment (6-mer frequency, TF over GST control)","1.03 fold enrichment (6-mer frequency, TF over GST control)","1.07 fold enrichment (6-mer frequency, TF over GST control)","1.04 fold enrichment (6-mer frequency, TF over GST control)"
AGCTCA,"1.08 fold enrichment (6-mer frequency, TF over GST control)","1.08 fold enrichment (6-mer frequency, TF over GST control)","1.13 fold enrichment (6-mer frequency, TF over GST control)","1.08 fold enrichment (6-mer frequency, TF over GST control)","1.03 fold enrichment (6-mer frequency, TF over GST control)","1.15 fold enrichment (6-mer frequency, TF over GST control)","1.1 fold enrichment (6-mer frequency, TF over GST control)"
ACACCT,"1.14 fold enrichment (6-mer frequency, TF over GST control)","1.15 fold enrichment (6-mer frequency, TF over GST control)","1.05 fold enrichment (6-mer frequency, TF over GST control)","1.05 fold enrichment (6-mer frequency, TF over GST control)","1.11 fold enrichment (6-mer frequency, TF over GST control)","1.08 fold enrichment (6-mer frequency, TF over GST control)","1.06 fold enrichment (6-mer frequency, TF over GST control)"
TTTAGG,"1.22 fold enrichment (6-mer frequency, TF over GST control)","1.02 fold enrichment (6-mer frequency, TF over GST control)","1.11 fold enrichment (6-mer frequency, TF over GST control)","1.09 fold enrichment (6-mer frequency, TF over GST control)","1.19 fold enrichment (6-mer frequency, TF over GST control)","1.07 fold enrichment (6-mer frequency, TF over GST control)","1.19 fold enrichment (6-mer frequency, TF over GST control)"
CAATAG,"1.21 fold enrichment (6-mer frequency, TF over GST control)","1.02 fold enrichment (6-mer frequency, TF over GST control)","1.08 fold enrichment (6-mer frequency, TF over GST control)","1.08 fold enrichment (6-mer frequency, TF over GST control)","1.11 fold enrichment (6-mer frequency, TF over GST control)","1.09 fold enrichment (6-mer frequency, TF over GST control)","1.12 fold enrichment (6-mer frequency, TF over GST control)"
ATAAGC,"1.18 fold enrichment (6-mer frequency, TF over GST control)","1.12 fold enrichment (6-mer frequency, TF over GST control)","1.08 fold enrichment (6-mer frequency, TF over GST control)","1.07 fold enrichment (6-mer frequency, TF over GST control)","1.11 fold enrichment (6-mer frequency, TF over GST control)","1.11 fold enrichment (6-mer frequency, TF over GST control)","1.02 fold enrichment (6-mer frequency, TF over GST control)"
TTAGAA,"1.1 fold enrichment (6-mer frequency, TF over GST control)","1.07 fold enrichment (6-mer frequency, TF over GST control)","1.08 fold enrichment (6-mer frequency, TF over GST control)","1 fold enrichment (6-mer frequency, TF over GST control)","1.08 fold enrichment (6-mer frequency, TF over GST control)","1.06 fold enrichment (6-mer frequency, TF over GST control)","1.15 fold enrichment (6-mer frequency, TF over GST control)"
CGAGCT,"1.09 fold enrichment (6-mer frequency, TF over GST control)","1.02 fold enrichment (6-mer frequency, TF over GST control)","1.07 fold enrichment (6-mer frequency, TF over GST control)","1.04 fold enrichment (6-mer frequency, TF over GST control)","1.02 fold enrichment (6-mer frequency, TF over GST control)","1.06 fold enrichment (6-mer frequency, TF over GST control)","1.01 fold enrichment (6-mer frequency, TF over GST control)"
TGCGTT,"1.2 fold enrichment (6-mer frequency, TF over GST control)","1.11 fold enrichment (6-mer frequency, TF over GST control)","1.09 fold enrichment (6-mer frequency, TF over GST control)","1.08 fold enrichment (6-mer frequency, TF over GST control)","1.24 fold enrichment (6-mer frequency, TF over GST control)","1.06 fold enrichment (6-mer frequency, TF over GST control)",–
AGGTAT,"1.16 fold enrichment (6-mer frequency, TF over GST control)","1.02 fold enrichment (6-mer frequency, TF over GST control)","1 fold enrichment (6-mer frequency, TF over GST control)","1.12 fold enrichment (6-mer frequency, TF over GST control)","1.12 fold enrichment (6-mer frequency, TF over GST control)","1.11 fold enrichment (6-mer frequency, TF over GST control)","1.01 fold enrichment (6-mer frequency, TF over GST control)"
GGCTAG,"1.17 fold enrichment (6-mer frequency, TF over GST control)","1.06 fold enrichment (6-mer frequency, TF over GST control)","1.14 fold enrichment (6-mer frequency, TF over GST control)","1.14 fold enrichment (6-mer frequency, TF over GST control)","1.2 fold enrichment (6-mer frequency, TF over GST control)","1.13 fold enrichment (6-mer frequency, TF over GST control)","1.18 fold enrichment (6-mer frequency, TF over GST control)"
CAACCA,"1.14 fold enrichment (6-mer frequency, TF over GST control)","1.05 fold enrichment (6-mer frequency, TF over GST control)","1.1 fold enrichment (6-mer frequency, TF over GST control)","1.09 fold enrichment (6-mer frequency, TF over GST control)","1.04 fold enrichment (6-mer frequency, TF over GST control)","1.1 fold enrichment (6-mer frequency, TF over GST control)","1.03 fold enrichment (6-mer frequency, TF over GST control)"
GATAGC,"1.15 fold enrichment (6-mer frequency, TF over GST control)","1.06 fold enrichment (6-mer frequency, TF over GST control)","1.12 fold enrichment (6-mer frequency, TF over GST control)","1.05 fold enrichment (6-mer frequency, TF over GST control)","1.06 fold enrichment (6-mer frequency, TF over GST control)","1.05 fold enrichment (6-mer frequency, TF over GST control)","1.03 fold enrichment (6-mer frequency, TF over GST control)"
TAGAAA,"1.04 fold enrichment (6-mer frequency, TF over GST control)","1.08 fold enrichment (6-mer frequency, TF over GST control)","1.08 fold enrichment (6-mer frequency, TF over GST control)","1.04 fold enrichment (6-mer frequency, TF over GST control)","1.12 fold enrichment (6-mer frequency, TF over GST control)","1.05 fold enrichment (6-mer frequency, TF over GST control)","1.06 fold enrichment (6-mer frequency, TF over GST control)"
